Results from PubChem BioAssay (NCI).
The panel holds about 83,000 compounds, 20% with a hit somewhere; the sample as a whole holds those more often.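 How to read the values: 0–100, growth inhibition (40 = 60% inhibited); 0, no net growth; -100 to 0, cell death (-40 = 40% of starting cells died; -100 = all dead).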 A number with no mark means an inactive call. Active and inactive are the calls of the source. Rule for the calls: active = growth percent below 10; inactive = the rest.

Legend:
Experiment in all cases: NCI-60 one-dose screen, 48 h (100 = growth as untreated, 0 = no growth, -100 = all killed)
NCI-H23 lung = conditions: 10 µM unless noted
NCI-H226 lung = conditions: 10 µM unless noted
NCI-H322M lung = conditions: 10 µM unless noted
HOP-62 NSCLC = conditions: 10 µM unless noted
NCI-H460 lung = conditions: 10 µM unless noted
HOP-92 NSCLC = conditions: 10 µM unless noted
NCI-H522 lung = conditions: 10 µM
786-0 renal = conditions: 10 µM unless noted
COLO 205 colon = conditions: 10 µM unless noted
DU-145 prostate = conditions: 10 µM unless noted
K-562 leukemia = conditions: 10 µM unless noted
MALME-3M melanoma = conditions: 10 µM unless noted
MDA-MB-231 breast = conditions: 10 µM unless noted
RXF 393 renal = conditions: 10 µM unless noted
SF-268 CNS = conditions: 10 µM unless noted
SF-295 CNS = conditions: 10 µM unless noted
SF-539 CNS = conditions: 10 µM unless noted
M14 melanoma = conditions: 10 µM unless noted
UACC-257 melanoma = conditions: 10 µM unless noted

Row | Structure (SMILES) | growth (NCI-H23 lung) | growth (NCI-H226 lung) | growth (NCI-H322M lung) | growth (HOP-62 NSCLC) | growth (NCI-H460 lung) | growth (HOP-92 NSCLC) | growth (NCI-H522 lung) | growth (786-0 renal) | growth (COLO 205 colon) | growth (DU-145 prostate) | growth (K-562 leukemia) | growth (MALME-3M melanoma) | growth (MDA-MB-231 breast) | growth (RXF 393 renal) | growth (SF-268 CNS) | growth (SF-295 CNS) | growth (SF-539 CNS) | growth (M14 melanoma) | growth (UACC-257 melanoma)
1 | Cc1ncc(C(=O)Nc2ccc(CN3CCN(C)CC3)c(C(F)(F)F)c2)cc1C#Cc1cncc2ncccc12 | 45.7% | 46.7% | 51% | 59.4% | 61% | 60.3% | 86.5% | -85.8% (active) | 32.2% | 66.9% | -10.7% (active) | 0.477% (active) | 21.3% | 36.7% | 57.7% | 82.6% | 67% | 5.36% (active) | 
2 | Cc1cc2ccccn2c1C(=O)c1ccc(C(=O)c2ccccc2)cc1 | 84% | 86.9% | 90.1% | 98.4% | 97.3% | 82.3% | 79.7% | 84.9% | 102% | 85.8% | 94.3% | 76.8% | 91% |  | 99.7% | 83.2% | 98.7% | 91.1% | 43.4%
3 | CN1CCN(CCCOc2ccc3ncnc(Nc4ccc(OCc5cccc(F)c5)c(Cl)c4)c3c2)CC1 | 54.9% | 88.8% | -9.88% (active) | 19.7% | -68.9% (active) | 35% | -43.4% (active) | -86.6% (active) | -46.5% (active) | 18.8% | -26.9% (active) | -78.6% (active) | -78.7% (active) | -80.4% (active) | -43% (active) | -57.4% (active) | -88.9% (active) | -83.4% (active) | 
4 | CCc1ccc(-c2nc(SCC(=O)NC3CCCCC3)n[nH]2)cc1 | 55% | 67.8% | 78.4% | 94.6% | 90.8% | 67.6% | 73.6% | 73.4% | 122% | 102% | 33.3% | 88.2% | 63.3% |  | 82.6% | 15.8% | 92.9% | 77.7% | -1.69% (active)
5 | O=c1[nH]cc(Nc2cc(Cl)c3nonc3c2[N+](=O)[O-])c(=O)[nH]1 | 91.2% | 92.3% | 110% | 102% | 107% | 95.5% | 98% | 105% | 109% | 111% | 108% | 109% | 104% |  | 126% | -37.1% (active) | 101% | 99.7% | 25.2%
6 | O=C1/C(=C/c2ccccc2O)C(=S)SN1Cc1ccco1 | 105% | 103% | 90.3% | 92.7% | 106% | 97.7% | 83.2% | 103% | 113% | 103% | 46.4% | 106% | 108% |  | 105% | 94.3% | 97.4% | 99.8% | 99.1%
7 | Cc1ccc(C(NC(=O)c2ccccc2)c2ccc3cccnc3c2O)cc1 (stereo not given) | 23.5% | -6.24% (active) | 25.3% | 17.3% | 4.02% (active) | 24.8% | -5.42% (active) | -14.5% (active) | 29.3% | 20.7% | 10.1% | 19.9% | 16.5% | 41.8% | 8.85% (active) | 10.3% | 7.53% (active) | -22.9% (active) | 
8 | CC(C)CC1NC(=O)C(CCCN)NC(=O)C(C(C)C)NC(=O)C2CCCN2C(=O)C(Cc2ccccc2)NC(=O)C(CC(C)C)NC(=O)C(CCCN)NC(=O)C(C(C)C)NC(=O)C2CCCN2C(=O)C(Cc2ccccc2)NC1=O (stereo not given) | -75.9% (active) | -59.7% (active) | -65.5% (active) | -86.5% (active) | -73.2% (active) | -56.7% (active) | -80.7% (active) | -85.9% (active) | -90.2% (active) | -52.5% (active) | -53.1% (active) | -76.3% (active) | -54.4% (active) | -65.7% (active) | -85.4% (active) | -77.4% (active) | -82.5% (active) | -63.8% (active) | -72.9% (active)
9 | CC(NC(N)=S)c1ccccc1 (stereo not given) | 110% | 101% | 97.8% | 85.6% | 101% | 106% | 102% | 98% | 107% | 115% | 94.6% | 105% | 91.9% | 98% | 106% | 101% | 96.1% | 104% | 
10 | Cn1ccnc1C(=O)/C=C/c1ccc(C(=O)Nc2nc3ccccc3[nH]2)cc1 | 23.3% | 82.4% | 43.8% | 34.1% | 10.9% | 52.8% | 58.6% | 23.6% | 55.1% | -13.7% (active) | 2.24% (active) | 72.7% | 19.3% | 2.67% (active) | 40.2% | 64.9% | 9.47% (active) | 71.1% | 
11 | CC(C)Sc1nc(Cl)c(C#N)c(-c2ccc(F)cc2)n1 | 100% | 103% | 102% | 109% | 113% | 92.2% | 86.8% | 96.4% | 115% | 113% | 16.2% | 100% | 111% | 116% | 106% | 108% | 96.5% | 94.5% | 118%
12 | COc1cc(-c2nc3nc4sc(C)c(C)c4c(=O)n3[nH]2)cc(OC)c1OC | 94.1% | 112% | 93% | 74.2% | 92.9% | 70.8% | 61.4% | 87.9% | 94.2% | 99.7% | 47% | 59.6% | 91.2% | 78.9% | 95.9% | 60.5% | 83.4% | 78.2% | 
13 | CCCCCCCCCCN1CCC(N2CCCCC2)CC1 | 38% | 69.5% | 88% | -64.7% (active) | -37.9% (active) | -12.4% (active) | -59.7% (active) | -93.1% (active) | -85.7% (active) | 54.3% | -75.6% (active) | -43.9% (active) | -36.3% (active) |  | 39.8% | 2.51% (active) | -80.4% (active) | -79.4% (active) | -91.2% (active)
14 | COc1ccc2[nH]c(=O)c(CNc3ccc(Nc4nccc(-c5ccc(Cl)cc5)n4)cc3)cc2c1 | 91.5% | 91.7% | 87.6% | 102% | 93.7% | 87.1% | 83.8% | 98% | 100% | 84.8% | 68.6% | 97.7% | 84.9% | 101% | 71.9% | 110% | 104% | 111% | 
15 | O=C(Nc1ccccc1)P(=O)(O)c1ccccc1 | 94% | 91.2% | 119% | 94.3% | 105% | 78.1% | 102% | 110% | 114% | 108% | 95.7% | 123% | 100% | 105% | 98.5% | 122% | 90.2% | 103% | 96.5%
16 | CN1CCC[C@@H]1CCO[C@](C)(c1ccccc1)c1ccc(Cl)cc1 | 79.9% | 75.5% | 78.4% | 75.2% | 91.3% | 51.6% | 88% | 66.5% | 20% | 91.5% | 30.4% | 71.8% | 88.7% | 38.7% | 81.8% | 63.2% | 76.2% | 15.6% | 23.4%
17 | O=C(Nc1nc(-c2ccc(Cl)cc2)cs1)c1cc(-c2ccc(Br)cc2)nc2ccc(Cl)cc12 | 33.5% | 71.2% | 92.1% | 37.2% | 108% | 5.28% (active) | 75.3% | 43% | 89.1% | 55.6% | 25.2% | 44.6% | 37.8% | 98.6% | 31.6% | 91% | 2.4% (active) | -16.8% (active) | 
